In all, about 2,100 compounds went through this assay and about 650 (31%) were called active. Another 16% or so got no clear call; they are omitted. Calls follow the shape of the dose curve; as a rule, active = well fitted inhibition curve with a large enough effect; inconclusive = small, poorly fitted or top-dose-only effect; inactive = flat fitted curve, though single readings scatter. The list shows a part of the results. Entries that show only a call come without a potency.
test: qHTS for inhibitors of Vif-A3G interactions: Cherry picks; conditions: HeLa A3G-eYFP + Vif (tagged APOBEC3G with the HIV-1 protein that degrades it), 24 h; Potency: eYFP fluorescence increase; series mostly up to 36.9 µM; also: nearly all actives have a fitted effect of over 80% in size
Method in brief: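 Cherry-picked compounds tested at several concentrations on A3G-eYFP/Vif HeLa cells for 24 hours; loss of Vif-driven degradation read as eYFP fluorescence by cytometric plate imaging, 488 nm excitation, 500-530 nm emission.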
Potency is read from the fitted curve at half-maximal effect.

Row | SMILES | Potency
1 | CN(/N=C/c1ccc(-c2ccc([N+](=O)[O-])cc2)o1)c1ccccc1 | 1.64 µM (active)
2 | COC(=O)c1c(N2C(=O)[C@H]3[C@@H](C2=O)[C@]2(C(=O)Nc4c(C)cccc42)N2CCC[C@@H]32)sc(C)c1C | inactive
3 | O=C(Nc1cc(Cl)cc2c1-c1ccc(Cl)cc1C2O)C(Cl)Cl (stereo not drawn) | inactive
4 | CCC/C=N/NC(=O)c1[nH]c2c([N+](=O)[O-])cccc2c1C | inactive
5 | O=S(=O)(Nc1nc2ccccc2nc1OCC(F)(F)F)c1cccs1 | inactive
6 | O=c1[nH]c2cc(Br)cnc2nc1/C=C(\O)c1ccc(F)cc1 | 13 µM (active)
7 | COc1ccccc1N1C(=O)C(Cl)=C(Nc2ccccc2O)C1=O | 16.4 µM (active)
8 | C=CCN1C(=O)/C(=C\C=C2\N(C)c3ccccc3C2(C)C)SC1=S | 0.651 µM (active)
9 | CC1=NN(c2ccccc2)C(=O)/C1=C/C=C/c1ccccc1 | inactive
10 | CC(=O)Nc1sc(/C(C#N)=C\c2cccc(Cl)c2)nc1-c1ccc(C)cc1 | 8.2 µM (active)
11 | CCNc1cc(N2CCN(C3CCCCC3)CC2)c2noc3c2c1C(=O)c1ccccc1-3 | 16.4 µM (active)
12 | CC1CC(=O)C2=C(C1)OC(N)=C(C#N)C2c1coc2ccccc2c1=O (stereo not drawn) | 23.1 µM (active)
13 | COc1ccc(-c2ccc3c(c2)S(=O)(=O)c2cccc(C(=O)NCc4cccc(OC(F)(F)F)c4)c2C3=O)cc1OC | 10.3 µM (active)
14 | Cc1cc(C)cc(NC(=S)NC(=O)C2CC2)c1 | inactive
15 | CC(C)COc1ccc(C(=O)N/C(=C/c2cccc([N+](=O)[O-])c2)C(=O)O)cc1 | inactive
16 | O=C(NCc1ccccc1)C1Cc2c(-c3cccc(F)c3)ccnc2O1 (stereo not drawn) | inactive
17 | N#CC1=C(N)Oc2ccc3ccccc3c2C1c1cccnc1 (stereo not drawn) | inactive
18 | CCCc1nc2c(C)cc(Br)cn2c1Cc1ccccc1 | inactive
19 | CNc1ccc(/C=C/c2ccnc3ccccc23)cc1 | 18.4 µM (active)
20 | COc1cc(/C=C2/SC(=S)N(Cc3ccccc3)C2=O)cc(OC)c1O | inactive
21 | c1ccc2c(-c3nc4ccccc4[nH]3)cccc2c1 | inactive
22 | N#C/C=C/N1CCN(C(=O)c2ccco2)CC1 | inactive
23 | CC(=O)c1c(C)oc2c1cc(NS(=O)(=O)c1ccc(Br)cc1)c1ccccc12 | inactive
24 | O=C(CN1c2cccc3cccc(c23)S1(=O)=O)Nc1ccc(S(=O)(=O)N2CCOCC2)cc1 | inactive
25 | CCN1CCc2c(sc(NC(=O)c3ccc(S(=O)(=O)N(CC)c4ccccc4)cc3)c2C(N)=O)C1 | 17.7 µM (active)

Row | SMILES | Potency
26 | Cc1cc(/C=C2\SC(=S)N(Cc3ccco3)C2=O)c(C)n1-c1cccnc1 | 23.1 µM (active)
27 | O=C(CC1CC2CCC1C2)Nc1nc(-c2ccccn2)cs1 (stereo not drawn) | inactive
28 | CCCC(=O)NC(c1ccc(OC)cc1)c1ccc2cccnc2c1O (stereo not drawn) | inactive
29 | CCCN1CCc2c(sc(NC(=O)c3ccc(S(=O)(=O)N(C)c4ccccc4)cc3)c2C(N)=O)C1 | 16.4 µM (active)
30 | COc1cc(Cl)c(C)cc1NC(=O)CN1CCN(C(=O)C2CC2)CC1 | inactive
31 | Cc1ccc(O)c(NC(=O)c2cc(-c3ccccc3O)no2)c1 | 20.6 µM (active)
32 | O=C1c2cccc3c(N4CCCCC4)ccc(c23)C(=O)N1c1ccccc1O | 1.3 µM (active)
33 | CC(=O)c1cc2c(cc1NS(=O)(=O)c1ccc(C)cc1)OCCO2 | inactive
34 | Nc1c(C(=O)c2ccc(Cl)cc2)sc2nc3c(cc12)CCC3 | 18.4 µM (active)
35 | CSc1nc2ccccc2cc1/C=C(\C#N)c1cccc(C)c1 | inactive
36 | O=c1[nH]c(-c2cccnc2)nc2sc(-c3ccccc3)cc12 | inactive
37 | COc1ccc(-c2n[nH]c(C)c2-c2ccc(OC)c(OC)c2)c(O)c1 | inactive
38 | CN(C)c1ccc(C=Cc2nccc3ccccc23)cc1 | 17.7 µM (active)
39 | O=[N+]([O-])c1ccccc1C1Nc2cccc3cccc(c23)N1 | inactive
40 | CSc1ccc(C2NC(=O)c3ccccc3N2)cc1 (stereo not drawn) | inactive
41 | COc1ccccc1OCC(=O)N/N=C/C=C/c1ccc([N+](=O)[O-])o1 | 16.4 µM (active)
42 | O=C(N/N=C/c1ccc2c(c1)OCO2)c1cc(-c2ccco2)nc2ccccc12 | inactive
43 | COc1ccccc1N1N=C(c2ccc([N+](=O)[O-])cc2)CC1c1ccccc1 (stereo not drawn) | 1.4 µM (active)
44 | COc1ccc(NC(=O)C2(C)Cc3c(-c4cccc(C(N)=O)c4)ccnc3O2)cc1 (stereo not drawn) | inactive
45 | CCn1c(SCC(=O)N/N=C/c2ccc(C)s2)nc2ccccc21 | inactive
46 | COCCCNC(=S)N/N=C/c1cccc(OC)c1O | inactive
47 | COc1ccc2nc(NC(=O)Nc3ccccc3OC)sc2c1 | inactive
48 | Cc1ccc(-c2nc(-c3cc4cccc(OCc5cccc(F)c5)c4oc3=O)no2)cc1 | 18.4 µM (active)
49 | CC(C)(C)n1ncc2c(=O)n(CC(=O)NCc3ccc(F)cc3)cnc21 | inactive
50 | CC[N+](C)(C(=O)O)/C(=C\c1ccccc1)c1ccnc2ccccc12 (stereo not drawn) | 18.4 µM (active)

Row | SMILES | Potency
51 | CN(C)/C=N/C1=C(C#N)C(c2cccs2)c2ccc3ccccc3c2O1 (stereo not drawn) | inactive
52 | CC(=O)Nc1cccc(-c2cc(NC=O)c3ncc(-c4ccc(F)c(Cl)c4)n3c2)c1 | inactive
53 | C=CCN1C(=O)/C(=C2/Sc3ccc(OC)cc3N2C)SC1=Nc1cccc(O)c1 | 18.4 µM (active)
54 | COc1ccc(NC(=O)c2sc3nc(-c4ccc(OC)cc4)cc(C(F)(F)F)c3c2N)cc1 | 0.731 µM (active)
55 | CCN(CC(=O)Nc1ccccc1-c1ccccc1)Cc1nc2ccccc2c(=O)[nH]1 | inactive
56 | CCOC(=O)CN1C(=O)S/C(=C/c2ccc(N3CCCCC3)o2)C1=O | 5.8 µM (active)
57 | C/C(=N\NC(=O)c1cc(C)nc2ccccc12)c1ccncc1 | inactive
58 | CCOC(=O)Cn1c(=O)c(-c2cc(Br)ccc2N)nc2ccccc21 | 11.6 µM (active)
59 | Cc1ccccc1NCC(=O)N=Nc1c(O)[nH]c2ccc([N+](=O)[O-])cc12 | inactive
60 | N#CC1=C(N)Oc2cc(N)ccc2C1c1cccc(Br)c1 (stereo not drawn) | inactive
61 | Cc1ccc2[nH]cc(/C=C/c3cc[n+](C)cc3)c2c1 | 4.44 µM (active)
62 | Cc1sc2nc(SCC(=O)N3CCOCC3)[nH]c(=O)c2c1-c1ccccc1 | inactive
63 | CC1(C)CC(=O)C(C=Nc2cc(C(=O)c3ccccc3)ccc2N)=C(O)C1 | 20.6 µM (active)
64 | CC(C)c1ccc(C(=O)NCCCNC(=O)c2cnccn2)cc1 | inactive
65 | CN(C)c1ccc(/C=C/c2ccnc3ccccc23)cc1O | 18.4 µM (active)
66 | COc1cc2ccccc2cc1C(=O)N/N=C/c1cccs1 | inactive
67 | COc1cc(S(=O)(=O)Nc2ccccc2N2CCCCC2)ccc1NC(C)=O | inactive
68 | Cc1noc(C)c1CSc1nc2ccccc2c(=O)n1-c1ccccc1 | inactive
69 | Cc1ccc(NC(=S)NC(=O)c2ccc(F)cc2)cc1S(=O)(=O)Nc1cccc(Cl)c1 | inactive
70 | OCCCn1c(C2CCCN2c2nc(-c3ccc(Cl)cc3)cs2)nc2cc(Cl)c(Cl)cc21 (stereo not drawn) | inactive
71 | Cc1cc(-n2c(C)cc(C(=O)CCl)c2C)no1 | inactive
72 | COc1cccc(Sc2ccccc2/C=N/NC(N)=O)c1 | inactive
73 | COc1ccc(NC(=O)c2ccc(NC(=O)C(C)C)cc2)c([N+](=O)[O-])c1 | 10.3 µM (active)
74 | COC(=O)C1=C(C)N(Cc2ccco2)C(=O)/C1=C\c1ccc([N+](=O)[O-])cc1 | inactive
75 | CN(C)c1ccc(/C=C/c2nccc3ccccc23)cc1 | 23.1 µM (active)

Row | SMILES | Potency
76 | CCCCn1c(N)c(N(CCC(C)C)C(=O)c2ccc([N+](=O)[O-])o2)c(=O)[nH]c1=O | inactive
77 | O=C(N/N=C/c1ccc([N+](=O)[O-])o1)c1cn2ccc3ccccc3c2n1 | inactive
78 | COC(=O)c1sccc1NC(=S)Nc1cc(C)cc(C)c1 | inactive
79 | COc1c(-c2ccc(O)c(O)c2)oc2cc(O)cc(O)c2c1=O | inactive
80 | CN(C)CCNc1ccc2ncn3c4ccc(O)cc4c(=O)c1c23 | 20.6 µM (active)
81 | O=C(N/N=C/c1c[nH]c2ccccc12)C1COc2ccccc2O1 (stereo not drawn) | inactive
82 | COc1ccc(CN(C(C)=O)c2cccc(C)c2C)cc1 | inactive
83 | C=CCOC(=O)C1=C(C)NC(C)=C(C(=O)OCC=C)C1c1cn(-c2ccccc2)nc1-c1ccco1 | inactive
84 | CCOC(=O)c1c(CN(CC)CC)n(-c2ccccc2)c2ccc(O)cc12 | inactive
85 | CC12CC3CC(C)(C1)CC(C(=O)NC(=S)N1CCOCC1)(C3)C2 | inactive
86 | CC(=O)Nc1cccc(-c2ccnc3c2CC(C)(C(=O)Nc2cccc(C(C)=O)c2)O3)c1 (stereo not drawn) | inactive
87 | COc1ccc(OC)c(Nc2ncnc3c2cnn3-c2cccc(Cl)c2)c1 | inactive
88 | Cc1ccc(-c2cc(C(=O)N/N=C/C(Br)=C/c3ccccc3)n[nH]2)o1 | inactive
89 | CSc1cccc(NC(=O)c2cc3c(COC(C)=O)cnc(C)c3oc2=O)c1 | inactive
90 | CCc1ccc(C(=O)/C=C/c2ccc([N+](=O)[O-])o2)cc1 | 14 µM (active)
91 | Fc1ccc(COc2ccc3ccccc3c2CNc2nn[nH]n2)cc1 | inactive
92 | NC(=O)c1cccc(-c2ccnc3c2CC(C(=O)NCc2ccco2)O3)c1 (stereo not drawn) | inactive
93 | CCS(=O)(=O)N1CCc2cc(C(=O)N3CCN(c4cccc(C(F)(F)F)c4)CC3)ccc21 | inactive
94 | O=C(NCc1cccc(C(F)(F)F)c1)c1cccc2c1C(=O)c1ccc(N3CCC(Cc4ccccc4)CC3)cc1S2(=O)=O | 18.4 µM (active)
95 | CCOC(=O)Nc1ccc2c3c(cccc13)-c1ccccc1-2 | inactive
96 | COc1ccc2c(Cl)c(C(=O)N/N=C3\CCCC(=O)C3)sc2c1 | 17.7 µM (active)
97 | C/C(CCc1ccc2c(c1)OCO2)=N\NC(=S)NC(C)C | inactive
98 | CC(C)(C)NCC(=Cc1ccccc1)C(=O)c1ccccc1 | inactive

From PubChem BioAssay AID651812 (National Center for Advancing Translational Sciences (NCATS), 2012)
